Compound activity (PubChem)
Shown are actives, neighbours in structure and some others; about 1.7% of the full set was active somewhere.
ARNT-TACC3 inh – disruptors of human ARNT/TACC3 interaction; Q9Y6A5; AlphaScreen His-ARNT PAS-B/GST-TACC3 binding, luminescence; TACC3 fragment carries E629A point mutation; inhibition, % at 9.99 µM; 390,000 compounds, 0.66% hits; AID 623870;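 active means mean inhibition of replicates at least 50% and at least half of replicates each reaching 50%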;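 further: 0% = complete ARNT plus TACC3 wells and 100% = ARNT alone without TACC3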
aDG glyco up – increases alpha dystroglycan glycosylation; AID 624168; 360,000 compounds, 0.22% hits; activation, % at 10 µM; Pro5-aDG cells, alpha-DG glycosylation AlphaScreen (IIH6); 0% Pro5, 100% B10-LARGE cell signal;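 active means activation of at least 8% versus controls, or a plate z-score of at least 8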;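 further: Pro5 are CHO cells carrying HIG-tagged alpha-DG that lacks glycosylation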
Glyco luc inh – N-linked glycosylation inhibition | D54 ERlucT glycosylation luciferase reporter, 24 h; percent of 100 nM tunicamycin response | reporter increase, % at 12.5 µM | 360,000 compounds, 0.23% hits | AID 588692;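 active means mean luciferase reporter signal, scaled so untreated is 0 and the glycosylation-blocking control 100, at or above a set limit in every replicate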;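 further: luciferase carries N-glycosylation sites so blocking glycosylation raises the light; 0% = median of neutral control wells and 100% = median of 100 nM tunicamycin wells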
Vif inh – blocks HIV Vif function; HEK293T cells, Vif self-association by quenched fluorescence, imaging, 24 h; inhibition, % at 7.49 µM; 340,000 compounds, 0.35% hits; in the data active means inhibition above about 50%, passing the limit was not always enough
Cardio protect – protects H9c2 cardiomyocytes from peroxide injury | 360,000 compounds, 0.63% hits | H2O2 injury protection, ATPLite, 2 h | AID 588492 | protection from H2O2 cell death, % at 20 µM;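 active means compounds giving at least 50% protection of heart cells from peroxide-induced death in the single-dose screen, raw or plate-pattern-corrected value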;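 further: 0% = DMSO wells with peroxide and 100% = DMSO wells without peroxide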
* = called active by the depositor; i = inactive; . = not tested or not shown; + = active, no number.

SMILES	ARNT-TACC3 inh	aDG glyco up	Glyco luc inh	Vif inh	Cardio protect
Cc1ccc2nc(-c3ccccc3)cc(C(=O)NNC(=O)c3csc(N4CCOCC4)n3)c2c1	.	0	0	-21	58*
O=c1ccn([C@@H]2O[C@H](CNCc3ccc(-n4cccn4)cc3)[C@@H](O)[C@H]2O)c(=O)[nH]1	.	0	3	96*	-4
COc1ccc(CNC(=O)C[C@H]2CC[C@H](NC(=O)Nc3ccc4c(c3)OCO4)[C@@H](CO)O2)cc1	1	.	.	.	.
CCn1cc(C(=O)NCc2cccc(F)c2)c(=O)c2cc(F)c(N3CCN(C(=O)c4ccco4)CC3)cc21	-6	0	-2	-25	55*
COc1cc(NC(=O)c2ccco2)c(C(=O)OCC(=O)c2c[nH]c3ccccc23)cc1OC	-2	-1	-3	-6	66*
NS(=O)(=O)c1ccc(N=Cc2c(O)n(-c3nccs3)c(=O)c3ccccc23)cc1	5	0	1	-6	52*
Cc1c(CCC(=O)N[C@@H](C)C(=O)O)c(=O)oc2cc3occ(-c4ccccc4)c3cc12	49*	0	1	-1	0
O=C(O)CNC(=O)CC1S/C(=N/N=C2\CSC(=O)N2)NC1=O (stereo not given)	.	0	1	6	0
Cc1noc(C)c1NC(=O)N(C)C[C@@H]1Oc2ccc(N(C)C)cc2C(=O)N([C@@H](C)CO)C[C@H]1C	-7	.	.	.	.
COCCCNC(=O)/C(C#N)=C1\N=C(NC(=O)c2cccs2)c2ccccc21	-3	0	0	-6	58*
C[C@@H]1CN([C@@H](C)CO)C(=O)c2cccc(NC(=O)C3CC3)c2O[C@H]1CN(C)Cc1ccncc1	0	.	.	.	.
C[C@H](NC(=O)C[C@@H]1C[C@@H]2c3cc(NS(C)(=O)=O)ccc3O[C@@H]2[C@@H](CO)O1)c1ccccc1	-8	.	.	.	.
COc1ccc(CCN(C)C(=O)c2cnc(C)cn2)cc1OC	+	0	0	12	10
CC(C)N1CCc2c(sc(NC(=O)c3ccc4ccccc4c3)c2C(N)=O)C1	-10	2	-4	i	-9
CC(C)NC(=O)Nc1ccc2c(c1)C(=O)N([C@@H](C)CO)C[C@@H](C)[C@H](CN(C)C(=O)C1CCCCC1)OCCCC[C@H](C)O2	46*	.	.	.	.
CNC[C@@H]1Oc2ccc(NC(=O)CCN3CCOCC3)cc2C(=O)N([C@@H](C)CO)C[C@@H]1C	-4	.	.	.	.
C[C@H]1CCCCO[C@@H](CN(C)C(=O)c2ccncc2)[C@@H](C)CN([C@@H](C)CO)C(=O)c2cc(NC(=O)c3ccccc3)ccc2O1	-13	.	.	.	.
O=C(CN1C(=O)c2ccccc2S1(=O)=O)NCCSCc1ccccc1Cl	8	0	-3	-8	0
C[C@H]1CN([C@@H](C)CO)C(=O)c2cccc(NC(=O)Nc3ccccc3)c2O[C@H]1CN(C)C	-3	.	.	.	.
O=C(N/N=C/c1ccc(O)cc1)c1ccc(COc2cc(Cl)ccc2Cl)o1	-37	1	6	.	68*
Cc1ccccc1NC(=S)N/N=C/c1ccc(O)cc1O	58*	0	-1	-1	21
CNC(=O)C[C@@H]1CC[C@@H]2[C@@H](COc3ccc(NC(=O)c4cccs4)cc3C(=O)N2C)O1	-3	.	.	.	.
COc1ccc(-c2cc(C(F)F)n3ncc(C(=O)NCC4CCCO4)c3n2)cc1 (stereo not given)	-4	0	2	10	-1
O=C(NCCc1ccccc1)C(=O)NCC1CCCN1S(=O)(=O)c1ccccc1 (stereo not given)	-5	0	6	16	23
Cc1ccc2nsnc2c1S(=O)(=O)N(Cc1cc2cccc(C)c2[nH]c1=O)CC1CCCO1 (stereo not given)	-6	-1	-1	-3	80*
SMILES	ARNT-TACC3 inh	aDG glyco up	Glyco luc inh	Vif inh	Cardio protect
COc1ccc(C(=O)Nc2ccccc2C)cc1S(=O)(=O)N1CCOCC1	-5	0	-1	-2	4
CCCNC(=O)C[C@H]1CC[C@@H]2[C@@H](COc3ccc(NC(=O)c4cccs4)cc3C(=O)N2C)O1	10	.	.	.	.
O=C(N/N=C/c1ccc(O)cc1O)c1ccc(CN2C(=O)c3cccc4cccc2c34)cc1	-17	1	-10	-2	52*
NC(=O)CNC(=O)c1cccc(Cl)c1	+	0	-1	1	1
C[C@@H]1CN([C@H](C)CO)C(=O)CCCn2cc(nn2)CO[C@H]1CN(C)Cc1ccc(O)cc1	-5	.	.	.	.
C[C@H]1CN([C@@H](C)CO)S(=O)(=O)c2ccc(C3=CCCC3)cc2O[C@@H]1CN(C)CC1CCOCC1	12	.	.	.	.
CC(=O)c1c(COC(=O)c2ccc(F)cc2)nc2ccccc2[n+]1[O-]	.	0	3	11	-6
COc1ccc(CN(C)C[C@@H]2Oc3c(NS(=O)(=O)c4cn(C)cn4)cccc3C(=O)N([C@H](C)CO)C[C@@H]2C)cc1	-7	.	.	.	.
NC(=S)N/N=C/c1coc2cc(Br)ccc2c1=O	-5	1	1	-16	-5
C=CCn1c(Cc2nc3ccc(Cl)cc3[nH]2)n[nH]c1=S	36*	0	1	-7	-3
CCOC(=O)c1c(NC(=O)C2COc3ccccc3O2)sc2c1CCN(Cc1ccccc1)C2 (stereo not given)	-2	0	-3	-8	-8
O=C(C[C@H]1CC[C@@H](NC(=O)c2ccc3c(c2)OCO3)[C@@H](CO)O1)NCc1ccc(Oc2ccccc2)cc1	-5	.	.	.	.
C[C@@H]1CN([C@@H](C)CO)C(=O)Cc2cc(NC(=O)Nc3cccc4ccccc34)ccc2O[C@@H]1CN(C)Cc1ccc(C(=O)O)cc1	+	.	.	.	.
COCCn1nnnc1CN(CCc1ccccc1)Cc1cc2cc(OC)ccc2[nH]c1=O	9	0	-3	9	64*
COc1ccc(C=NNC(=S)NC23CC4CC(CC(C4)C2)C3)cc1OC	3	4	-5	-14	-16
Cc1onc(-c2c(F)cccc2Cl)c1C(=O)Nc1ccccc1N1CCOCC1	4	0	-4	0	-2
Cc1nc(-c2ccccn2)nc(N2CCOCC2)c1Cl	20	0	-2	-2	5
CN(C)C(=O)C[C@H]1CC[C@H]2[C@@H](COC[C@H](O)CN2C(=O)c2ccncc2)O1	-4	.	.	.	.
O=C(N/N=C/c1ccc([N+](=O)[O-])s1)c1ccccc1Br	6	5.6*	4	89*	-11
CC(=O)NC(=S)Nc1ccccc1F	-9	0	-1	58*	-2
CC(C)NC(=O)N[C@@H]1CC[C@H](CC(=O)NCc2ccc(Oc3ccccc3)cc2)O[C@H]1CO	46*	.	.	.	.
COc1cc(-c2noc(C)c2C#Cc2ccc(N)cc2)cc(OC)c1OC	-8	0	9	0	7
C[C@H]1CN([C@@H](C)CO)C(=O)c2cc(NS(=O)(=O)c3cn(C)cn3)ccc2O[C@H]1CN(C)S(=O)(=O)c1cccs1	-8	.	.	.	.
Nc1nc2n(n1)C(c1cccs1)CC(c1ccc(F)cc1)N2 (stereo not given)	.	0	2	-26	4
